From PubChem BioAssay (NCI)
The panel holds about 83,000 compounds, 20% with a hit somewhere; the sample as a whole holds those more often.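 Step 1: grow cells in 96-well plates. Step 2: add test compound at a single concentration. Step 3: incubate 48 h. Step 4: record percent growth.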 Calls of active or inactive are those of the source. The calls were made as follows: active = growth percent below 10; inactive = the rest.

Assays:
Experiment in all cases: NCI-60 one-dose screen, 48 h (100 = growth as untreated, 0 = no growth, -100 = all killed)
Settings in all cases: 10 µM
NCI-H23 lung = test system: NCI-H23 lung
NCI-H226 lung = test system: NCI-H226 lung
NCI-H322M lung = test system: NCI-H322M lung
HOP-62 NSCLC = test system: HOP-62 NSCLC
NCI-H460 lung = test system: NCI-H460 lung
NCI-H522 lung = test system: NCI-H522 lung
A549/ATCC NSCLC = test system: A549/ATCC NSCLC
786-0 renal = test system: 786-0 renal
COLO 205 colon = test system: COLO 205 colon
DU-145 prostate = test system: DU-145 prostate

Measured: growth

O=C(Nc1cccc(-n2cc(-c3ccncc3)c(-c3cc(O)cc(Cl)c3)n2)c1)c1cc(C(F)(F)F)cc(C(F)(F)F)c1
inactive: NCI-H23 lung 42.7% | NCI-H226 lung 96% | NCI-H322M lung 74.1% | HOP-62 NSCLC 58.3% | NCI-H460 lung 19.9% | NCI-H522 lung 17.8% | A549/ATCC NSCLC 27.3% | 786-0 renal 55.1% | COLO 205 colon 38.7% | DU-145 prostate 62.1%

ClCC#CCSc1ncnc2c1ncn2CC#CCCl
inactive: NCI-H322M lung 15.3% | A549/ATCC NSCLC 46.5% | 786-0 renal 13.3% | COLO 205 colon 54.4%
active: NCI-H23 lung -6.61% | NCI-H226 lung -13.6% | HOP-62 NSCLC -58.4% | NCI-H460 lung 1.04% | NCI-H522 lung -56% | DU-145 prostate -20.9%

Nc1nccc(Nc2ccccc2)n1
inactive: NCI-H23 lung 101% | NCI-H226 lung 91.7% | NCI-H322M lung 115% | HOP-62 NSCLC 102% | NCI-H460 lung 109% | NCI-H522 lung 135% | A549/ATCC NSCLC 99.1% | 786-0 renal 96.4% | COLO 205 colon 114% | DU-145 prostate 109%

COc1ccc(/C=C2/CN(CCC#N)C/C(=C\c3ccc(OC)cc3)C2=O)cc1
inactive: NCI-H23 lung 31.1% | NCI-H322M lung 76%
active: NCI-H226 lung -6.76% | HOP-62 NSCLC -38% | NCI-H460 lung 2.6% | NCI-H522 lung -28% | A549/ATCC NSCLC -4.55% | 786-0 renal -14.3% | COLO 205 colon -52.3% | DU-145 prostate 5.29%

C=C(Cl)[C@@](Cl)(CBr)CC[C@@H](Br)C(C)(C)Cl
inactive: NCI-H23 lung 83.2% | NCI-H226 lung 105% | NCI-H522 lung 85.1%
active: NCI-H322M lung -98.1% | HOP-62 NSCLC -93.2% | NCI-H460 lung -47.7% | A549/ATCC NSCLC -6.36% | 786-0 renal -65.5% | COLO 205 colon -70.3% | DU-145 prostate -94.3%

CC1(C)OC2=C(CC1Br)C(=O)C(=O)c1ccccc12 (stereo not given)
active: NCI-H23 lung -64.3% | NCI-H226 lung -6.31% | HOP-62 NSCLC -88.1% | NCI-H460 lung 3.62% | NCI-H522 lung -67.6% | A549/ATCC NSCLC -39.9% | 786-0 renal -40.4% | COLO 205 colon -87.8% | DU-145 prostate -95.1%
inactive: NCI-H322M lung 27.1%

O=C(CCCCC[P+](c1ccccc1)(c1ccccc1)c1ccccc1)NC(COC(=O)C(Cl)Cl)(COC(=O)C(Cl)Cl)COC(=O)C(Cl)Cl
inactive: NCI-H23 lung 108% | NCI-H226 lung 102% | NCI-H322M lung 99.5% | HOP-62 NSCLC 96.1% | NCI-H460 lung 106% | NCI-H522 lung 126% | A549/ATCC NSCLC 96.5% | 786-0 renal 99.6% | COLO 205 colon 98.1% | DU-145 prostate 114%

COc1ccc2nc3ccccc3c(NCCNCC(C)O)c2c1 (stereo not given)
active: NCI-H23 lung -2.17% | NCI-H226 lung -4.19% | NCI-H322M lung -3.32% | HOP-62 NSCLC -13.6% | NCI-H460 lung -10.8% | NCI-H522 lung -26.5% | A549/ATCC NSCLC -36.4% | 786-0 renal 0.024% | COLO 205 colon -27.5% | DU-145 prostate 9.52%

O=C(O)CC(Cl)C(Cl)CC(=O)O (stereo not given)
inactive: NCI-H23 lung 102% | NCI-H226 lung 119% | NCI-H322M lung 93.1% | HOP-62 NSCLC 110% | NCI-H460 lung 101% | NCI-H522 lung 86.3% | A549/ATCC NSCLC 94.6% | 786-0 renal 101% | COLO 205 colon 112% | DU-145 prostate 106%

Clc1ccc(Nc2ccnc(NCCCNc3ccnc4cc(Cl)ccc34)n2)cc1
inactive: NCI-H23 lung 45.6% | NCI-H226 lung 93.7% | HOP-62 NSCLC 19.6%
active: NCI-H322M lung -16.7% | NCI-H460 lung -28.8% | NCI-H522 lung -76% | A549/ATCC NSCLC -65.1% | 786-0 renal -98.9% | COLO 205 colon -91.1% | DU-145 prostate 9.74%

Cc1ccc(C(=O)Nc2cccc(F)c2)cc1NC(=O)C1(c2ncnc3[nH]ccc23)CC1
inactive: NCI-H23 lung 68.2% | NCI-H226 lung 67.4% | NCI-H322M lung 116% | HOP-62 NSCLC 67.4% | NCI-H460 lung 96.2% | NCI-H522 lung 61% | A549/ATCC NSCLC 82.4% | 786-0 renal 110% | COLO 205 colon 59.1% | DU-145 prostate 106%

COc1ccc(S(=O)(=O)NCCCNc2nccc(-c3c(-c4ccc(F)cc4)nc4sccn34)n2)cc1
inactive: NCI-H23 lung 74.8% | NCI-H226 lung 68.9% | NCI-H322M lung 52.7% | HOP-62 NSCLC 79.7% | NCI-H460 lung 36.3% | NCI-H522 lung 59.3% | A549/ATCC NSCLC 32% | 786-0 renal 72.4% | COLO 205 colon 26.9% | DU-145 prostate 58.8%

COc1ccc(C2CC(c3ccc(N(C)C)cc3)=NN2c2ccc(S(N)(=O)=O)cc2)cc1 (stereo not given)
inactive: NCI-H23 lung 53.6% | NCI-H226 lung 52.4% | NCI-H322M lung 83.1% | HOP-62 NSCLC 78.2% | NCI-H460 lung 29.2% | NCI-H522 lung 40.9% | A549/ATCC NSCLC 26.1% | 786-0 renal 64.3% | COLO 205 colon 55.4% | DU-145 prostate 78.4%

Nc1nc(N)c(NC(=O)CNc2ccc(C(=O)O)cc2)c(N)n1
inactive: NCI-H23 lung 112% | NCI-H226 lung 98% | NCI-H322M lung 106% | HOP-62 NSCLC 107% | NCI-H460 lung 110% | NCI-H522 lung 92% | A549/ATCC NSCLC 102% | 786-0 renal 107% | COLO 205 colon 110% | DU-145 prostate 121%

CCOC(=O)C(=Cc1ccc(Br)cc1)C(=O)OCC
inactive: NCI-H23 lung 17.6% | NCI-H322M lung 39% | NCI-H460 lung 22.4%
active: NCI-H226 lung -33.6% | HOP-62 NSCLC 0.525% | NCI-H522 lung -65.1% | A549/ATCC NSCLC -25.6% | 786-0 renal -79% | COLO 205 colon -70.5% | DU-145 prostate 6.17%

CC1CC(=O)OC(C)C1 (stereo not given)
inactive: NCI-H23 lung 102% | NCI-H226 lung 93.1% | NCI-H322M lung 103% | HOP-62 NSCLC 92.2% | NCI-H460 lung 104% | NCI-H522 lung 103% | A549/ATCC NSCLC 95.8% | 786-0 renal 101% | COLO 205 colon 112% | DU-145 prostate 111%

Cc1cc(C)c2c(n1)sc1c(Nc3ccc(Cl)cc3)ncnc12
inactive: NCI-H322M lung 32% | NCI-H522 lung 16.1% | A549/ATCC NSCLC 18.2% | COLO 205 colon 10.6%
active: NCI-H23 lung 4.49% | NCI-H226 lung 1.79% | HOP-62 NSCLC 5.01% | NCI-H460 lung 5.8% | 786-0 renal -3.32% | DU-145 prostate 6.73%

CCN1CCCC1CNC(=O)c1ncc(-c2ccc(C(F)(F)F)cc2)c(NC2CCCCCC2)n1 (stereo not given)
inactive: NCI-H23 lung 92.5% | NCI-H226 lung 86% | NCI-H322M lung 84.7% | HOP-62 NSCLC 97% | NCI-H460 lung 80.4% | NCI-H522 lung 69.1% | A549/ATCC NSCLC 77.2% | 786-0 renal 84.5% | COLO 205 colon 42.7% | DU-145 prostate 83.2%

COc1cc(-c2cc(-c3cc4c([nH]c5ccccc54)c(-c4cc(OC)c(OC)c(OC)c4)n3)cc(-c3ccccc3)n2)cc(OC)c1OC
inactive: NCI-H23 lung 69.1% | NCI-H226 lung 77% | NCI-H322M lung 95% | HOP-62 NSCLC 78% | NCI-H460 lung 64.8% | NCI-H522 lung 43.4% | A549/ATCC NSCLC 42.8% | 786-0 renal 79.6% | COLO 205 colon 84.8% | DU-145 prostate 97.5%

COc1ccc(Nc2cc(C)nc(NCCCNc3ccnc4cc(Cl)ccc34)n2)cc1
active: NCI-H322M lung -3.79% | NCI-H460 lung -4.78% | NCI-H522 lung -74% | A549/ATCC NSCLC -44.7% | 786-0 renal -97.7% | COLO 205 colon -96.3%
inactive: NCI-H23 lung 63.2% | NCI-H226 lung 110% | HOP-62 NSCLC 18.7% | DU-145 prostate 28%
